Results published in the supplement of paper PMC11417369.
± gives the standard deviation of the averaged measurements. The full ranking holds about 25,000 sequences; the median of “ln(normalized median fluorescence intensity)” is about 7.9, and the highest 2% start at about 11. Only a selection was taken, and the highest values are over-represented in it overall.

System: PfAP2-I AP2 domain 3 (GST-tagged)
Assay: gcPBM binding intensity (ln(normalized median fluorescence intensity)); higher = stronger DNA binding
In short: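 Binding intensity is the highest Masliner-normalised natural-log median intensity over replicate spots in either probe orientation. To obtain it, GST-tagged P. falciparum DNA-binding domains made in E. coli were incubated for 1 h on an Agilent 4 × 180k array of primer-extended double-stranded 36-bp intergenic genomic probes plus negative controls. Detection used Alexa488 anti-GST antibody with scanning at 488 nm.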

First: GGTTATAACCCACATGCACACGTAAATAAATATTAT [CACACA_site5992]
Second: AAATAACCCACGTGCATGCACTTCAATAACTGAACT
The “gcPBM binding intensity (ln)” value of the first is lower: 8.77 ± 0.3 for the first, 11.3 ± 0.14 for the second.

First: TGAAATAACCCATGTGCATGCACTTCAATAACTGAA [TGCATGCA_site1041]
Second: TTGTATTCATATGGTTGTACATATTAAAAGTTCTAA [XGTACX_site7255]
The “gcPBM binding intensity (ln)” value of the first is higher: 9.54 ± 0.47 for the first, 7.73 ± 0.31 for the second.

Going from CATATTATTATTTTGGTGCATACTTATATATATTTT to “ATAGTTTAATTTATATGTACATATAATATTGATTTG [XGTACX_site7520]”, the “gcPBM binding intensity (ln)” value falls from 9.53 ± 0.085 to 7.89 ± 0.41.

“TACTTATTTGATTGGGTGCATATATATAGTATGTAT [GTGCAC_site9845]” and “GTCAATATTTAGATATGTACTAAGGAGTGCTATATA [XGTACX_site222]” are within error of each other in “gcPBM binding intensity (ln)” value: 11 ± 0.73 for the first, 10.2 ± 0.55 for the second.

“TCCGCATGTACATGGGTGCACATAACACCCATTTAA [GTGCAC_site9881]” and TTTTGTTTTTGTAGAGTGCATAAAGAAGATATGTAT are within error of each other in “gcPBM binding intensity (ln)” value: 10.4 ± 0.44 for the first, 11.1 ± 0.86 for the second.

GAAAAGCAGATAAATGTGCACATATATGTTTGTATA and “TATATATGTATAAGAGTGCATATGCATATATGTATA [GTGCAC_site9692]” are within error of each other in “gcPBM binding intensity (ln)” value: 9.71 ± 0.43 for the first, 9.85 ± 0.014 for the second.

Compared with “CAAAAGGATATGCACACACACACACGGATATTTATA [CACACA_site7099]”, “TATTTATGCACGCGTGCACACACATATGAAAAAAGG [CACACA_site9090]” is higher in “gcPBM binding intensity (ln)” value: 8.985 ± 0.064 for the first, 11.1 ± 0.59 for the second.

First: GGTATTTATGGACGCGTGCACACACATATGAACAAA
Second: TATGAAAAAATATATACACACATAATAAAGGTATAT [CACACA_site3737]
The “gcPBM binding intensity (ln)” value of the first is higher: 9.9 ± 0.14 for the first, 7.73 ± 0.59 for the second.

First: TTTATGCACGCGTGCACACACATATGAAAAAAGGTA [CACACA_site3315]
Second: TTATATGCATAAAAAGGTACACATATATAAATAAAT [XGTACX_site6894]
The “gcPBM binding intensity (ln)” value of the first is higher: 10.9 ± 0.72 for the first, 8.23 ± 0.4 for the second.

“TTTGTTATATTTAATACACACATATTATAAACCCAT [CACACA_site3716]” and “TTTTCTTACACGAATTTTAAATTCAATATTAAACAT [CACACA_negctrl_site286]” are within error of each other in “gcPBM binding intensity (ln)” value: 7.95 ± 0.59 for the first, 8.03 ± 0.44 for the second.

“ATGTATATTTTTATGTGTACGTAATAAAACATAATA [XGTACX_site7777]” and “AAATCCATATAGGATTGTACATATATTATATATATA [XGTACX_site8818]” are within error of each other in “gcPBM binding intensity (ln)” value: 8.33 ± 0.27 for the first, 8.46 ± 0.39 for the second.

First: ATCCTCTTTACAATATGTACATAAATATATATTTAT [XGTACX_site8001]
Second: TTTTGTTATTTTTCAGTGCAATATGATAATAATATA
The “gcPBM binding intensity (ln)” value of the first is lower: 8.47 ± 0.43 for the first, 10.5 ± 0.46 for the second.

Compared with TTTTTTGTTATGCGGGTGCATATAATAATGTGATGA, “TACACATAATATAATGCATGTGTGATGTATGTTTAA [TGCATGCA_site697]” is lower in “gcPBM binding intensity (ln)” value: 10.9 ± 0.89 for the first, 8.09 ± 0.66 for the second.

“TTTTTTTTTTTTTGTACATGCAAATATTATGAACAC [TGCATGCA_site571]” and “GAAATAATTCGATGTGCATGTAACGTTTCCCCAAAG [TGCATGCA_site122]” are within error of each other in “gcPBM binding intensity (ln)” value: 8.28 ± 0.53 for the first, 8.58 ± 0.54 for the second.

Compared with “AATAAATAAATAAGTACACACATATAAATATAAATA [CACACA_site6271]”, “TGTTATTAAAATATAGTGCATAATTAACCATTATAA [GTGCAC_site9594]” is higher in “gcPBM binding intensity (ln)” value: 7.91 ± 0.25 for the first, 10.8 ± 0.65 for the second.

Going from TTTTATGCGCAATAAGTGCATTTAAAATATATATAT to “AATAAAATAAATATATGTACATATATATAACCATTA [XGTACX_site5549]”, the “gcPBM binding intensity (ln)” value falls from 11 ± 0.13 to 7.59 ± 0.38.

TGGTTTATTTATTAAGTGCATAAATGCAATATATAT and ATTCTTAAAAAATAAGTGCAAAATAATTAAATAAAT are within error of each other in “gcPBM binding intensity (ln)” value: 10.6 ± 0.44 for the first, 10.23 ± 0.014 for the second.

ATATATTTTTATGTAGTGCATTTAAATAATAAATGC and “AAGTATTATTTTTATGCATGTGAAGTGCAAAATAAA [TGCATGCA_site198]” are within error of each other in “gcPBM binding intensity (ln)” value: 10.7 ± 0.55 for the first, 11 ± 0.43 for the second.

First: TTTTATGCATGTGAAGTGCAAAATAAAAAATAAAAT [GTGCAC_site9612]
Second: TGATATAAAATTAAAGTGCAAAAAAAAAATAAAAAA
The “gcPBM binding intensity (ln)” value of the first is higher: 10.8 ± 0.4 for the first, 10.06 ± 0.078 for the second.

“AGGATATATAATTAAGTGCATTAATTCAAAATAAAA [GTGCAC_site9702]” and “AATATATATAAAAAAGTGCATTAGGATAACCATATA [GTGCAC_site9590]” are within error of each other in “gcPBM binding intensity (ln)” value: 11.5 ± 0.54 for the first, 11.2 ± 0.57 for the second.

“TTATAAAATATTTATGCATGTGAAGAATATTATAAA [TGCATGCA_site1047]” and “AAAAAAAAAAAAAATTGTACATTAAATTAAAAGAAA [XGTACX_site8708]” are within error of each other in “gcPBM binding intensity (ln)” value: 8.42 ± 0.34 for the first, 7.88 ± 0.28 for the second.

Going from ATATATATATATATAGTGCAAATATCTTCTTTATAA to “ATACAAGAATTAAACACACACAAAATATAAATTCTT [CACACA_site3005]”, the “gcPBM binding intensity (ln)” value falls from 10.4 ± 0.26 to 7.85 ± 0.71.

“AAATATTATTGACGATGTACTTCTATTCATAAGTAT [XGTACX_site3964]” and “TAAAAATAAAGAAAATGTACATAAATAAAAATAAAG [XGTACX_site2279]” are within error of each other in “gcPBM binding intensity (ln)” value: 7.55 ± 0.5 for the first, 8.14 ± 0.69 for the second.

“GATATAATGTGTTTGGTATTCTTGATAGATAGTTTT [CACACA_negctrl_site1711]” and “TGTAATGTTTACAACACACAAATTATAAATACAAAA [CACACA_site5047]” are within error of each other in “gcPBM binding intensity (ln)” value: 7.7 ± 0.47 for the first, 7.67 ± 0.59 for the second.
